Counter-ions that a name gives are not always drawn. ± gives the standard deviation of the averaged measurements. Whole data set: some 1,900 compounds, median “normalised cell viability (NPI; 0 = phenylarsine oxide control, 1 = DMSO control)” near 1, cut for the lowest 2% near 0.039. The sample as a whole holds a higher share of the lowest values than the screen did.
Test system: NCI-H1944
Test: normalised cell viability (NPI; 0 = phenylarsine oxide control, 1 = DMSO control) (fraction of DMSO control); NCI-H1944 is a non-small cell lung cancer line; higher = more viable cells (less compound toxicity)
Settings: 6 days
[1] = glucocorticoid arm: hydrocortisone 2.75 uM co-treatment, compound 1 µM
[2] = glucocorticoid arm: hydrocortisone 2.75 uM co-treatment, compound 5 µM
[3] = glucocorticoid arm: hydrocortisone 2.75 uM pre-treated 2 days and continued, compound 1 µM
[4] = glucocorticoid arm: hydrocortisone 2.75 uM pre-treated 2 days and continued, compound 5 µM
[5] = glucocorticoid arm: vehicle, compound 1 µM
[6] = glucocorticoid arm: vehicle, compound 5 µM
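Further: CTB read-out in 384-well plates, triplicate wells, NPI normalised per plate against 1 µM phenylarsine oxide (0) and 0.1% DMSO (1) controls.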

SMILES: CCCCCCCCCCCCCCCCCCOCC(COP(=O)([O-])OCC[N+](C)(C)C)OC (stereo not given)
- normalised cell viability [1]: 1.006 ± 0.0063
- normalised cell viability [2]: 0.993 ± 0.015
- normalised cell viability [3]: 0.9897 ± 0.0011
- normalised cell viability [4]: 0.989 ± 0.028
- normalised cell viability [5]: 0.9853 ± 0.0049
- normalised cell viability [6]: 0.9957 ± 0.0059

SMILES: CC(C)c1ccccc1Cc1cc(C(=O)Nc2ccc(S(=O)(=O)c3ccccc3C(C)(C)C)cc2)c(O)c(O)c1O
- normalised cell viability [1]: 0.9933 ± 0.0099
- normalised cell viability [2]: 0.826 ± 0.049
- normalised cell viability [3]: 0.998 ± 0.014
- normalised cell viability [4]: 0.961 ± 0.018
- normalised cell viability [5]: 1.007 ± 0.0058
- normalised cell viability [6]: 0.813 ± 0.033

SMILES: CC(=O)NCC(=O)N1[C@@H]2CC[C@H]1c1ccc(Nc3ncc(C(F)(F)F)c(NC4CCC4)n3)cc12
- normalised cell viability [1]: 0.712 ± 0.0091
- normalised cell viability [2]: 0.552 ± 0.019
- normalised cell viability [3]: 0.83 ± 0.0095
- normalised cell viability [4]: 0.717 ± 0.01
- normalised cell viability [5]: 0.301 ± 0.018
- normalised cell viability [6]: 0.201 ± 0.017

SMILES: C/C(=C\c1csc(C)n1)[C@@H]1C[C@@H]2O[C@]2(C)CCC[C@H](C)[C@H](O)[C@@H](C)C(=O)C(C)(C)[C@@H](O)CC(=O)N1 [Ixabepilone]
- normalised cell viability [1]: 0.132 ± 0.012
- normalised cell viability [2]: 0.146 ± 0.018
- normalised cell viability [3]: 0.484 ± 0.023
- normalised cell viability [4]: 0.477 ± 0.05
- normalised cell viability [5]: 0.0322 ± 0.0044
- normalised cell viability [6]: 0.032 ± 0.004

SMILES: CC(C)C[C@@H]1NC(=O)[C@@H](C(C)C)NC(=O)[C@@H]2CCCN2C(=O)[C@@H](CC(=O)O)NC(=O)[C@@H](Cc2c[nH]c3ccccc23)NC1=O
- normalised cell viability [1]: 1.01 ± 0.014
- normalised cell viability [2]: 1 ± 0.018
- normalised cell viability [3]: 1.02 ± 0.025
- normalised cell viability [4]: 1.003 ± 0.0061
- normalised cell viability [5]: 0.9943 ± 0.005
- normalised cell viability [6]: 1.013 ± 0.0058

SMILES: Cc1ncc(-c2ccnc(Nc3ccc(S(C)(=O)=O)cc3)n2)n1C(C)C
- normalised cell viability [1]: 0.584 ± 0.057
- normalised cell viability [2]: 0.062 ± 0.0037
- normalised cell viability [3]: 0.705 ± 0.061
- normalised cell viability [4]: 0.319 ± 0.083
- normalised cell viability [5]: 0.191 ± 0.045
- normalised cell viability [6]: 0.0177 ± 0.0014

SMILES: CN(C)CCC(c1ccc(Cl)cc1)c1ccccn1 (single isomer, unassigned; (+)) [(+)-Chlorpheniramine maleate]
- normalised cell viability [1]: 0.9827 ± 0.0045
- normalised cell viability [2]: 0.997 ± 0.012
- normalised cell viability [3]: 0.979 ± 0.004
- normalised cell viability [4]: 1.005 ± 0.0071
- normalised cell viability [5]: 0.968 ± 0.011
- normalised cell viability [6]: 0.978 ± 0.003

SMILES: CCCCC1(C2CCCC2)Cc2cc(OCC(=O)O)c(Cl)c(Cl)c2C1=O (stereo in doubt) [R(+)-Butylindazone]
- normalised cell viability [1]: 0.9903 ± 0.0064
- normalised cell viability [2]: 0.958 ± 0.011
- normalised cell viability [3]: 0.988 ± 0.01
- normalised cell viability [4]: 0.965 ± 0.028
- normalised cell viability [5]: 0.983 ± 0.006
- normalised cell viability [6]: 0.9887 ± 0.004

SMILES: O=C1NCCc2[nH]c(-c3ccncc3)cc21
- normalised cell viability [1]: 1.02 ± 0.015
- normalised cell viability [2]: 0.0894 ± 0.0076
- normalised cell viability [3]: 0.9933 ± 0.0072
- normalised cell viability [4]: 0.145 ± 0.006
- normalised cell viability [5]: 0.916 ± 0.016
- normalised cell viability [6]: 0.0151 ± 0.0021

SMILES: O=C1NC(=O)/C(=C/c2ccc3nccc(-c4ccncc4)c3c2)S1
- normalised cell viability [1]: 0.697 ± 0.026
- normalised cell viability [2]: 0.836 ± 0.011
- normalised cell viability [3]: 0.73 ± 0.039
- normalised cell viability [4]: 0.848 ± 0.026
- normalised cell viability [5]: 0.886 ± 0.023
- normalised cell viability [6]: 0.932 ± 0.027

SMILES: Cc1[nH]c(=O)c(C#N)cc1-c1ccncc1 [Milrinone]
- normalised cell viability [1]: 0.996 ± 0.013
- normalised cell viability [2]: 1.001 ± 0.0083
- normalised cell viability [3]: 0.998 ± 0.0035
- normalised cell viability [4]: 1.05 ± 0.081
- normalised cell viability [5]: 0.9903 ± 0.009
- normalised cell viability [6]: 0.993 ± 0.015

SMILES: CCCCCCCCCCCCCCCCCC(=O)OC(CC(=O)O)C[N+](C)(C)C (racemic) [DL-Stearoylcarnitine chloride]
- normalised cell viability [1]: 0.9967 ± 0.0042
- normalised cell viability [2]: 0.906 ± 0.03
- normalised cell viability [3]: 1.01 ± 0.019
- normalised cell viability [4]: 0.993 ± 0.0017
- normalised cell viability [5]: 1.013 ± 0.0058
- normalised cell viability [6]: 0.99967 ± 0.00058

SMILES: CNc1ncnc2c1ncn2[C@H]1C[C@H](OP(=O)(O)O)[C@@H](COP(=O)(O)O)O1
- normalised cell viability [1]: 0.991 ± 0.0056
- normalised cell viability [2]: 0.987 ± 0.029
- normalised cell viability [3]: 1 ± 0.016
- normalised cell viability [4]: 0.981 ± 0.027
- normalised cell viability [5]: 0.996 ± 0.0061
- normalised cell viability [6]: 0.9943 ± 0.0047

SMILES: C[C@H](O)[C@H](O)[C@H]1CNc2nc(N)[nH]c(=O)c2N1 [(6R)-5,6,7,8-Tetrahydro-L-biopterin dihydrochloride]
- normalised cell viability [1]: 1.02 ± 0.011
- normalised cell viability [2]: 1.01 ± 0.026
- normalised cell viability [3]: 0.923 ± 0.18
- normalised cell viability [4]: 1.001 ± 0.009
- normalised cell viability [5]: 1.02 ± 0.01
- normalised cell viability [6]: 1.02

SMILES: CN1CCc2c(cc(O)c(O)c2Cl)C(c2cccc(Cl)c2)C1 (stereo not given)
- normalised cell viability [1]: 1.006 ± 0.0063
- normalised cell viability [2]: 1.03 ± 0.03
- normalised cell viability [3]: 1.01 ± 0.039
- normalised cell viability [4]: 1.017 ± 0.0058
- normalised cell viability [5]: 1
- normalised cell viability [6]: 1.013 ± 0.0058

SMILES: CN1CCN(c2ccc(OC(F)(F)F)c(Nc3ncc4c(n3)-c3c(c(C(N)=O)nn3CCO)CC4)c2)CC1
- normalised cell viability [1]: 0.183 ± 0.025
- normalised cell viability [2]: 0.146 ± 0.02
- normalised cell viability [3]: 0.428 ± 0.025
- normalised cell viability [4]: 0.556 ± 0.069
- normalised cell viability [5]: 0.0347 ± 0.0042
- normalised cell viability [6]: 0.0361 ± 0.0086

SMILES: CCC(=O)Nc1cccc(Oc2nc(Nc3ccc(N4CCN(C)CC4)cc3OC)ncc2Cl)c1
- normalised cell viability [1]: 1.07 ± 0.017
- normalised cell viability [2]: 1.11 ± 0.01
- normalised cell viability [3]: 1.057 ± 0.0058
- normalised cell viability [4]: 1.07 ± 0.035
- normalised cell viability [5]: 1 ± 0.011
- normalised cell viability [6]: 1.01 ± 0.01

SMILES: CNC(=O)c1nn(C)c2c1C(C)(C)Cc1cnc(Nc3ccc(N4CCN(C)CC4)cc3)nc1-2
- normalised cell viability [1]: 0.485 ± 0.019
- normalised cell viability [2]: 0.306 ± 0.002
- normalised cell viability [3]: 0.549 ± 0.019
- normalised cell viability [4]: 0.424 ± 0.013
- normalised cell viability [5]: 0.282 ± 0.0098
- normalised cell viability [6]: 0.126 ± 0.0072

SMILES: OCCn1cc(-c2cnc3nnn(Cc4ccc5ncccc5c4)c3n2)cn1
- normalised cell viability [1]: 1 ± 0.01
- normalised cell viability [2]: 1.02 ± 0.026
- normalised cell viability [3]: 1.02 ± 0.015
- normalised cell viability [4]: 1.02 ± 0.052
- normalised cell viability [5]: 1.01 ± 0.011
- normalised cell viability [6]: 1.02 ± 0.015

SMILES: Cc1c(NC(=O)c2ccc(C(C)(C)C)cc2)cccc1-c1cn(C)c(=O)c(Nc2ccc(C(=O)N3CCOCC3)cc2)n1
- normalised cell viability [1]: 1.017 ± 0.0058
- normalised cell viability [2]: 1.03 ± 0.032
- normalised cell viability [3]: 1.007 ± 0.0058
- normalised cell viability [4]: 0.987 ± 0.022
- normalised cell viability [5]: 1 ± 0.0087
- normalised cell viability [6]: 1.006 ± 0.0063

SMILES: CN1C2CCC1CC(NC(=O)c1nn(C)c3ccccc13)C2 (stereo not given) [LY-278,584 maleate]
- normalised cell viability [1]: 0.9863 ± 0.0067
- normalised cell viability [2]: 0.977 ± 0.033
- normalised cell viability [3]: 0.9957 ± 0.0075
- normalised cell viability [4]: 1.03 ± 0.085
- normalised cell viability [5]: 0.9753 ± 0.0051
- normalised cell viability [6]: 0.9783 ± 0.0091

SMILES: CC(C)NCC(O)COc1ccc(CC(N)=O)cc1 (racemic) [(±)-Atenolol]
- normalised cell viability [1]: 0.987 ± 0.007
- normalised cell viability [2]: 1.001 ± 0.0085
- normalised cell viability [3]: 1.003 ± 0.0064
- normalised cell viability [4]: 1.02 ± 0.021
- normalised cell viability [5]: 1.005 ± 0.0092
- normalised cell viability [6]: 1.01

SMILES: NC(C(=O)O)C(O)C(=O)O (racemic) [DL-threo-beta-hydroxyaspartic acid]
- normalised cell viability [1]: 1.01 ± 0.011
- normalised cell viability [2]: 1.01 ± 0.028
- normalised cell viability [3]: 1.01 ± 0.022
- normalised cell viability [4]: 1.01 ± 0.018
- normalised cell viability [5]: 1.003 ± 0.0061
- normalised cell viability [6]: 1.001 ± 0.0081

SMILES: CCCN(CCc1ccccc1)C1CCc2c(O)cccc2C1 (racemic) [(±)-PPHT hydrochloride]
- normalised cell viability [1]: 0.986 ± 0.011
- normalised cell viability [2]: 0.969 ± 0.03
- normalised cell viability [3]: 1.05 ± 0.078
- normalised cell viability [4]: 0.966 ± 0.02
- normalised cell viability [5]: 1.007 ± 0.0058
- normalised cell viability [6]: 1.003 ± 0.0058

SMILES: Cl.N[C@@H](CCC(=O)O)C(=O)O [L-Glutamic acid hydrochloride]
- normalised cell viability [1]: 1.013 ± 0.0058
- normalised cell viability [2]: 1 ± 0.029
- normalised cell viability [3]: 1.013 ± 0.0058
- normalised cell viability [4]: 0.989 ± 0.027
- normalised cell viability [5]: 1.023 ± 0.0058
- normalised cell viability [6]: 1.02 ± 0.01

— the supplement of paper PMC8285479
